# Sampled rows, rich in hits. Any-hit rate of the full collection: about 19%.
# TGFb SMAD3 inh – qHTS for Inhibitors of TGF-b | Potency, µM (top dose mostly 46.1 µM), for inactives: at the highest dose activity, negative = inhibition, most hits filed as inhibitors | HepG2 CAGA-GFP TGF-b/SMAD3 reporter, GFP fluorescence, 18 h; TGF-beta stimulated, 500 pg/mL final | 1.2% of 410,000 active; also: potency is read from the fitted curve at half-maximal effect; % is scaled to controls: 0 for no effect and ±100 for the full control effect; nearly all actives have a fitted effect of over 65% in size
#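 Cell-based qHTS in HEPG2 carrying a CAGA-GFP Smad reporter; compounds added before 500 pg/mL final TGF-beta, 18 h incubation at 37 degrees C, GFP fluorescence quantified per cell by imaging cytometry.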
# ASM inhibitor – Inhibitors of Secretory Acid Sphingomyelinase (S-ASM): qHTS | Sphingomyelin phosphodiesterase (Homo sapiens), P17405 | placental ASM, HMU-PC fluorogenic substrate, 60 min | Potency, µM (highest dose often 57.5 µM), for inactives: at the highest dose activity change, negative = inhibition, most hits filed as inhibitors | 0.006% of 340,000 active | AID 504937, 2011; also: potency is read from the fitted curve at half-maximal effect
# Target sequence (P17405 47-631 limits assumed): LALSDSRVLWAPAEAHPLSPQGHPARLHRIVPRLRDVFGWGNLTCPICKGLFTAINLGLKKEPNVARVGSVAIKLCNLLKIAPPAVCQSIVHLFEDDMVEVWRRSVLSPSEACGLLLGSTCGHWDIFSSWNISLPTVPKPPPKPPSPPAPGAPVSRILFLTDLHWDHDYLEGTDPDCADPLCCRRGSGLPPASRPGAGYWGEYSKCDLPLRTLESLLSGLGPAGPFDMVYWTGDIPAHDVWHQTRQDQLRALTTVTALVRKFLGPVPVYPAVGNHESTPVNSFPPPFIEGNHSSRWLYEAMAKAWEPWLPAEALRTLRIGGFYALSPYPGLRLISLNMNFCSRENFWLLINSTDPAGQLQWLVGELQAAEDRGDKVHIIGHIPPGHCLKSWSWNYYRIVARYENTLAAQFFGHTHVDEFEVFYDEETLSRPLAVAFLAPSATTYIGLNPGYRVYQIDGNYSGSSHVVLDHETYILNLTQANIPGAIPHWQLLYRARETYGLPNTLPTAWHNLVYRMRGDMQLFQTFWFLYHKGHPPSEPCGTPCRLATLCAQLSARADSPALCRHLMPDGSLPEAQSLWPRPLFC
#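 qHTS format. ASM enzyme prepared from human placenta hydrolyses the fluorogenic substrate HMU-PC0 (9 uM final) over 60 min at 37 °C after a 10 min compound preincubation.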
# TDP1 cell CPT – qHTS for Inhibitors of human tyrosyl-DNA phosphodiesterase 1 (TDP1): qHTS in cells in presence of CPT; 12% of 420,000 active; Potency, µM (top dose mostly 46.2 µM), for inactives: at the highest dose activity change, negative = growth inhibition, most hits filed as inhibitors; chicken DT40 Tdp1-/-;hTDP1 cells + 20 nM CPT, ATP luminescence, 48 h; also: potency is read from the fitted curve at half-maximal effect; % is scaled to controls: 0 for no effect and ±100 for the full control effect; nearly all actives have a fitted effect of over 55% in size
#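 Chicken DT40 Tdp1-/- cells stably complemented with human TDP1 were seeded at 400 cells/well in medium containing 20 nM camptothecin, exposed to pin-transferred compounds, and grown at 37 °C for at least 48 hr. Viability was read as ATP luminescence.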
# IL-1B inflam inh – qHTS for Inhibitors of Inflammasome Signaling: IL-1-beta AlphaLISA Primary Screen; THP-1 LPS/ATP IL-1B secretion, AlphaLISA, 16 h; active compounds read low; activity change, % at 57.5 µM; 4.7% of 360,000 active; in the data active = activity change below about -50%; inconclusive = mostly about -30% to -49%; also: % is scaled to controls: 0 for no effect and ±100 for the full control effect
#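 THP-1 cells pretreated 1 hr with compounds (up to 57.5 uM final), then stimulated with LPS (250 ng/mL final) plus ATP (1.25 mM final); secreted IL-1B measured by AlphaLISA after 16 hr, decreased signal indicating inhibition.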
# TDP1 cell noCPT – qHTS for Inhibitors of human tyrosyl-DNA phosphodiesterase 1 (TDP1): qHTS in cells in absence of CPT. DT40 Tdp1-/- hTDP1 cells, no CPT, ATP luminescence, 48 h. 15% of 420,000 active. Potency, µM (doses to about 46.2 µM), without a hit: top-dose activity change, negative = growth inhibition, most hits filed as inhibitors; also: potency is read from the fitted curve at half-maximal effect; % is scaled to controls: 0 for no effect and ±100 for the full control effect; nearly all actives have a fitted effect of over 55% in size
#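 Cells were dispensed at 400 per well, compounds added by pin tool, plates incubated ≥48 hr at 37 °C, then CellTiter-Glo added for 30 min at room temperature before luminescence reading. Line: DT40 Tdp1-/- complemented with hTDP1; camptothecin omitted.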
# HepG2 viability – qHTS for Inhibitors of TGF-b: Cytotox Counterscreen. HepG2 CAGA-GFP viability, ATP luminescence, 18 h. Potency, µM (doses to about 46.1 µM), for the others: at the top dose activity change, negative = cytotoxicity, usual class: cytotoxic. 0.76% of 410,000 active. AID 588856, 2011; also: potency is read from the fitted curve at half-maximal effect
#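 HepG2 CAGA-GFP cells (1000/well, DMEM with 1% FBS) received compound, then TGF-beta at 500 pg/mL final, and were incubated 18 hours at 37 degrees C. Viability was read by CellTiter-Glo luminescence. Media-only wells were set as complete cell-killing and DMSO as no toxicity.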
# * marks the source's active call; other numbers are inactive results; i = inactive; ? = inconclusive; . = not tested or not shown; [ ] = remark or other dose. Unless noted, calls follow the shape of the dose curve; as a rule, active = well fitted curve in the direction sought with a large enough effect; inconclusive = small, poorly fitted or top-dose-only effect, or another doubt; inactive = no such curve, though single readings can be large; an effect the other way counts as inactive or inconclusive.
SMILES,TGFb SMAD3 inh,ASM inhibitor,TDP1 cell CPT,IL-1B inflam inh,TDP1 cell noCPT,HepG2 viability
O=S(=O)(NCCc1cn(S(=O)(=O)c2ccccc2)c2ccccc12)c1ccccc1,-4%,.,.,.,.,4%
COc1cc(OC)c(C2C=C(c3ccc(C)cc3)Nc3c(C(=O)Nc4ccccc4)cnn32)cc1OC (stereo not given),-14%,.,?,.,?,-10%
O=C(Nc1ccc(C(=O)N2CCCCC2)cc1)C1CCC1,0%,4%,?,-14,-22%,1%
COc1ccc(NS(=O)(=O)c2ccc(O)c(NC(=O)c3cc4c(C)nn(-c5ccc(F)cc5)c4s3)c2)cc1,?,.,-28%,?,?,-92%
CCOc1ccc(-c2nc(CCl)cs2)cc1,12%,-3%,10µM*,-2,?,-10%
CCOC(=O)c1c(N)sc2c1CCN(Cc1ccccc1)C2,7%,.,?,.,15µM*,-3%
COc1ccc(NS(=O)(=O)c2ccc(NC(=O)c3ccccn3)cc2)cc1,-16%,-3%,?,4,?,-1%
C/C(=C1/SC(N2CCOCC2)=NC1=O)c1ccc(Cl)cc1,0%,-1%,-6%,33,-22%,8%
O=C(O)C1=C[C@@H](O)[C@@H](O)[C@H](O)C1,-4%,1%,6%,0,-2%,-11%
COc1cccc(N2C(=O)C(CC(=O)Nc3ccc(F)cc3)N(CCC3=CCCCC3)C2=O)c1 (stereo not given),?,.,?,.,16µM*,-33%
O=C(COC(=O)CNS(=O)(=O)c1cccc(F)c1)NCCc1ccccc1,5%,-1%,6%,11,-5%,9%
N#CC1=C2SCN(Cc3ccccc3)CN2C(=O)CC1c1ccccc1F (stereo not given),-3%,12%,-11%,29,-28%,-7%
CN1CCN(c2ccc(NC(=O)c3ccc(-c4ccc(Cl)cc4)o3)cc2)CC1,?,?,16µM*,-99*,21µM*,16µM*
COc1ccc(C(=O)NC2CCN(S(=O)(=O)c3ccc(F)cc3)CC2)cc1,-21%,1%,0%,-7,8%,-37%
Cc1cc(NC(=O)Nc2nc3c(s2)CCCCCC3)ccc1Br,-1%,.,21µM*,.,18µM*,-1%
COc1ccccc1C1CC(c2ccccc2)Nc2ncnn21 (stereo not given),-29%,2%,8.2µM*,26,23µM*,-11%
CCOC(=O)N1CCN(C(=O)CSc2nc3c([nH]c4ccccc43)c(=O)n2CCOC)CC1,12%,6%,?,i,18µM*,0%
C=Cc1ccc(Cn2ccn(-c3ccc(F)c(F)c3)c(=O)c2=O)cc1,-4%,.,1%,.,3%,-9%
CCN1CCN(c2nc(-c3cccnc3)nc3ccccc23)CC1,-5%,5%,-23%,-2,-13%,-8%
CC(C)CN(C(=O)COC(=O)c1cc(=O)[nH]c2ccccc12)c1c(N)n(Cc2ccccc2)c(=O)[nH]c1=O,2%,31%,1%,1,7%,0%
CC(=O)Oc1c(Cl)cc(N(C(C)=O)S(=O)(=O)c2ccccc2)c2ccccc12,?,3%,10µM*,186,4.6µM*,-83%
N=C1C=CC(=C(c2ccc(N)cc2)c2ccc(N)cc2)C=C1,?,-15%,2.9µM*,0,3.3µM*,-28%
O=[N+]([O-])c1ccc(CNc2ccc(Cl)cc2)s1,?,-4%,-21%,?,-14%,-19%
COc1ccc(NC(=S)N/N=C2/CCCc3c(C)cc(C)cc32)cc1,11%,-5%,1%,22,-27%,1%
Cn1cccc1/C=N\NC(=O)Cc1ccc(Br)c2ccccc12,-22%,-14%,15µM*,15,10µM*,-21%
SMILES,TGFb SMAD3 inh,ASM inhibitor,TDP1 cell CPT,IL-1B inflam inh,TDP1 cell noCPT,HepG2 viability
COc1ccc(NC(=O)c2cc(-c3cc(C)c(C)cc3O)n[nH]2)c(OC)c1,-21%,4%,0%,4,?,-27%
CC1=NC(=O)C(N=Nc2ccccc2C(=O)O)N1c1ccccc1 (stereo not given),-19%,8%,7.3µM*,36,13µM*,-22%
O=C(Nc1ccc(F)cc1)Nc1nnc(-c2ccncc2)s1,?,5%,?,2,21µM*,-26%
O=C(CCS(=O)(=O)c1ccc(Cl)cc1)Nc1nc(-c2ccncc2)cs1,-27%,-3%,16µM*,?,13µM*,-28%
CC1(C)C2CCC1(C)C(Nc1ccccc1)C2 (stereo not given),-4%,-1%,?,21,2%,-50%
c1nc(NCCN2CCOCC2)c2cc(-c3ccoc3)ccc2n1,.,.,?,.,-15%,.
CS(=O)(=O)c1nc(S(=O)(=O)c2ccc(Cl)cc2)c(N2CCN(CCO)CC2)s1,-16%,-2%,?,-68*,6%,3%
COc1ccc(CN2C(=O)C(CC(=O)NCCc3ccccn3)CC(C(=O)N3CCOCC3)=C2C)cc1 (stereo not given),-2%,.,0%,-14,1%,-31%
CC1(C)SC(=S)N(/N=C/c2ccccc2)C1N(O)C(=O)Nc1ccc([N+](=O)[O-])cc1 (stereo not given),?,-17%,16µM*,?,18µM*,11µM*
CC1=CC(C)(C)N2C(=O)C(=O)c3cc(OC(=O)c4ccco4)cc1c32,?,-3%,0.65µM*,38,1.2µM*,1%
COc1ccc(CC(=O)O/N=C(\N)c2ccncc2)cc1OC,-2%,.,-29%,4,?,-1%
CCN(CC)S(=O)(=O)c1ccc2c(c1)nc(CCC(=O)Nc1cccc(C(F)(F)F)c1)n2CC,-11%,-15%,29µM*,?,?,8%
CN(C(=O)c1ccc(OC2CCN(S(=O)(=O)N(C)C)CC2)cc1)C1CCCCC1,9%,2%,21µM*,18,?,-11%
Cc1cccc(NC(=O)c2cc3c(s2)-c2c(C)cccc2OC3)n1,-15%,i,?,20,?,-3%
CC(=O)N(Cc1ccco1)C1(C(=O)NC2CCCCC2)CCCCC1,-27%,1%,?,5,?,-5%
CCCNC(=O)CN1C(=O)COc2ccc(S(=O)(=O)N3CCCC3)cc21,-13%,.,6%,.,7%,-1%
CCCCOc1ccc(C(=O)Nc2ccc(N3CCN(C(=O)C(C)C)CC3)cc2)cc1,-5%,-6%,8.2µM*,-8,7.3µM*,-8%
